BAZ2B inh – qHTS Assay for Inhibitors of BAZ2B; AlphaScreen BAZ2B-H3K14Ac peptide displacement; Potency, µM (doses to about 114 µM), inactives show at the top dose activity change, negative = inhibition, usual class: inhibitors; 4.4% of 360,000 active; AID 504333, 2011; note: potency is the fitted concentration of half-maximal effect; % is set by controls: 0 for no effect and ±100 for the full control effect; nearly all actives have a fitted effect of over 60% in size
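In this displacement format the biotinylated H3(5-23) peptide acetylated at Lys14 serves as ligand at 50 nM, with BAZ2B at 50 nM in PBS pH 7.4 containing 0.01% Tween-20. Donor and acceptor beads are 10 ug/mL final.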
KAT2A inh – qHTS Assay for Inhibitors of GCN5L2. Histone acetyltransferase KAT2A (Homo sapiens), Q92830. GCN5L2 HAT assay, ThioGlo1 CoA-SH fluorescence. Potency, µM (top dose mostly 58.9 µM), for inactives: top-dose activity change, negative = inhibition, hits mostly inhibitors. 0.21% of 390,000 active; note: potency is the fitted concentration of half-maximal effect; % is set by controls: 0 for no effect and ±100 for the full control effect
Target sequence (Q92830 whole entry, looked up): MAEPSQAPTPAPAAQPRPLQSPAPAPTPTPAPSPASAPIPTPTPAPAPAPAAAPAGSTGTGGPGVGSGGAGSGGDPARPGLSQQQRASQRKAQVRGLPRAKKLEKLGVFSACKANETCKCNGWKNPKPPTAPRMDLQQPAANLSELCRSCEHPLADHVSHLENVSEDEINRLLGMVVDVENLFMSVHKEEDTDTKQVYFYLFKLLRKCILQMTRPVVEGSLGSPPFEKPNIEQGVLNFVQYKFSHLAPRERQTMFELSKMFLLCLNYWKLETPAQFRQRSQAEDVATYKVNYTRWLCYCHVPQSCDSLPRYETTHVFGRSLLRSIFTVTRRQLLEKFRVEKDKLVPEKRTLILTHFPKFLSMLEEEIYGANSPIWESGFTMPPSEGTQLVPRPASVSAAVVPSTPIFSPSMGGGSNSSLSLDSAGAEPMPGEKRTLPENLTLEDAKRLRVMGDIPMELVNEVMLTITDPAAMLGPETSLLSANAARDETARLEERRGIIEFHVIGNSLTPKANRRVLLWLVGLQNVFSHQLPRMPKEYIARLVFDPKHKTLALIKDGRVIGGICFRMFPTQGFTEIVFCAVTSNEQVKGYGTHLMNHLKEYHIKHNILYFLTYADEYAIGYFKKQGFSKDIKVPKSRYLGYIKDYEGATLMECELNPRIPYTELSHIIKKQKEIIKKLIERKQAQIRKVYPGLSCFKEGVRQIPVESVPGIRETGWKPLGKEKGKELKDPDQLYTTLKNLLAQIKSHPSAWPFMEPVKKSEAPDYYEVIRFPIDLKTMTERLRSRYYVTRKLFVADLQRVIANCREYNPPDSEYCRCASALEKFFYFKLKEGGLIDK
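Enzyme at 20nM final was mixed with library compounds for 15 min at room temperature. Peptide H3(1-25) at 75uM, acetyl-CoA at 70uM and ThioGlo1 at 50uM were then added. Plates were read immediately and after 20 min (Ex340nm/Em540nm).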
HP1b chromo inh – HTS for Inhibitors of HP1-beta Chromodomain Interactions with Methylated Histone Tails; 0.56% of 390,000 active; AlphaScreen HP1-beta / biotin-H3K9me3 peptide binding; Potency, µM (titrated, usually from 114 µM), without a hit: at the top dose activity change, negative = inhibition, actives largely listed as inhibitors; note: potency is the fitted concentration of half-maximal effect; nearly all actives have a fitted effect of over 70% in size
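Compound inhibition of the preformed complex between 50 nM HP1-beta and 50 nM biotinylated H3K9me3 peptide was read by AlphaScreen. Buffer was PBS pH 7.4 with 0.01% Tween-20. Incubations ran 30 min at room temperature, with 10 ug/mL donor/acceptor beads.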
JMJD2A Tudor – qHTS Assay for Inhibitors of JMJD2A-Tudor Domain | Lysine-specific demethylase 4A (Homo sapiens), O75164 | Potency, µM (titrated, usually from 114 µM), for inactives: at the highest dose activity change, negative = inhibition, most hits filed as inhibitors | AID 504339, 2011 | AlphaScreen JMJD2A-Tudor / H3K4me3 peptide binding | 4.4% of 390,000 active; note: potency is the fitted concentration of half-maximal effect; % is set by controls: 0 for no effect and ±100 for the full control effect; nearly all actives have a fitted effect of over 50% in size
PI5P4K alpha inh – qHTS for Inhibitors of phosphatidylinositol 5-phosphate 4-kinase (PI5P4K) | Phosphatidylinositol 5-phosphate 4-kinase type-2 alpha (Homo sapiens), P48426 | PI5P4Kalpha enzyme, ADP-Glo luminescence, 60 min; stronger effect = lower value | max response, % | 1.2% of 330,000 active | AID 652105, 2013; active = max response of -50% or lower; inconclusive = between -30% and -50%; inactive = -30% or higher; note: value at the top dose of about 77 µM; % is set by controls: 0 for no effect and ±100 for the full control effect
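Compounds were pin-transferred onto PI5P4Kalpha and substrate in HEPES pH 7.4 buffer with EGTA, CHAPS and 5% DMSO. ATP (5 microM final) started the reaction, which ran 60 minutes at room temperature before ADP-Glo detection.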
PLK1 PBD block – qHTS for Inhibitors of PLK1-PDB (polo-like kinase 1 - polo-box domain): Primary Screen. Serine/threonine-protein kinase PLK1 (Homo sapiens), P53350. Plk1 PBD binding of FITC phosphopeptide, fluorescence polarization. 2.8% of 360,000 active. Potency, µM, without a hit: max response, negative = inhibition, usual class: inhibitors; note: potency is the fitted concentration of half-maximal effect; series mostly up to about 57 µM; % is set by controls: 0 for no effect and ±100 for the full control effect; nearly all actives have a fitted effect of over 65% in size
The depositor's hits bear a star; ? = inconclusive; / = no result given; ! = a repeat was not active; [ ] = remark or other dose. The list is not random: actives were taken first. Their share in the collection is about 7%. Unless noted, calls come from the whole dose curve; as a rule, active = well fitted curve in the direction sought with a large enough effect; inconclusive = small, poorly fitted or top-dose-only effect, or another doubt; inactive = no such curve, though single readings can be large; an effect the other way counts as inactive or inconclusive.

SMILES	BAZ2B inh	KAT2A inh	HP1b chromo inh	JMJD2A Tudor	PI5P4K alpha inh	PLK1 PBD block
Cc1ccc2cc(C3CC(c4ccco4)=NN3C(=O)CCC(=O)O)c(Cl)nc2c1 (stereo unspecified)	-9%	-4%	?	22µM*	-16	?
CN(Cc1ccc(N(C)C)cc1)C(=O)c1cc2ccccc2o1	32µM*	-13%	?	50µM*	-7	-8%
Cc1cccc(C(C)(C)C)c1OCCN1CCCC1	-9%	-4%	?	4.5µM*	16	-11%
Cc1ccc(OCC(=O)N(Cc2ccc(Cl)cc2)CC2CCCO2)cc1C (stereo unspecified)	42%	-11%	111%	28%	/	/
CC(=O)NNC(=O)c1sc(=S)n(C)c1C	1%	-3%	17%	-1%	-4	4%
O=C(C[C@@H]1C[C@H]2c3cc(NC(=O)c4cccnc4)ccc3O[C@H]2[C@H](CO)O1)NCc1ccc(Oc2ccccc2)cc1	/	/	/	/	-3	-9%
O=C1C=CC(=O)N1c1ccc(O)cc1	-5%	?	?	40µM*	-19	17µM*
O=C(N/C(=C/c1ccc(Cl)cc1)C(=O)N1CCOCC1)c1ccccc1	1%	1%	14%	-10%	4	-5%
O=C(Cc1ccc(NC2=NC3CS(=O)(=O)CC3S2)cc1)NCCc1ccccc1 (stereo unspecified)	-5%	-9%	25%	-10%	-6	-13%
O=C(N/N=C/c1ccccn1)c1cc(-c2ccccc2Cl)n[nH]1	56µM*	-6%	30%	-34%	-20	-10%
CCn1c2ccccc2c2cc(/C=N/n3cn[nH]c3=S)ccc21	?	-20%	-33%	18µM*	/	-18%
Cc1cc2c(s1)c1cnn(Cc3cc(C(F)(F)F)ccc3F)c(=O)c1n2C	/	/	/	-29%	/	/
COc1ccc(CCNC(=O)COc2ccc([N+](=O)[O-])cc2)cc1	-2%	2%	-14%	-23%[11.4 µM]	-19	19µM*
CN(C)Cc1cc(C(C)(C)C)c(O)c(C(C)(C)C)c1	-9%	-7%	-11%	-18%[11.4 µM]	-11	11µM*
Cc1ccc2[nH]c(C)c(CCNC(=O)C3CCCCC3C(=O)OCC(F)(F)F)c2c1 (stereo unspecified)	?	-3%	-21%	71µM*	-3	?
S=c1[nH]ncn1NCc1cccc(Br)c1	/	/	18%	16µM*	-3	-29%
Cc1ccc(CNC(=O)c2ccc3c(c2)NC(=O)C(CS(=O)(=O)Cc2cccc(F)c2)N3)cc1 (stereo unspecified)	-1%[57.1 µM]	-1%	40%	89µM*	/	/
Cc1c(C)n(Cc2ccccc2)c2ccc(C(=O)N3CCN(c4ccc(F)cc4)CC3)cc12	-38%	-6%	-9%	?	/	/
CCc1ccc(NC(=O)Cn2ccn(Cc3ccccc3OC)c(=O)c2=O)cc1	-10%	-14%	9%	-22%	/	/
CCn1c(=O)c2sccc2n2c(CCCC(=O)N3CCN(c4cc(Cl)ccc4C)CC3)nnc12	-5%	-3%	67%	3%	/	/
CC(C)(Oc1ccc(Cl)cc1)C(=O)Nc1nnc2n1CCS2	?	4%	11%[57 µM]	79µM*	/	/
O=C(CCC(=O)N1CCOc2ccccc21)Nc1cc(F)ccc1F	6%	-3%	13%	?	-9	24µM*
CCOc1ccc(NC(=O)CC2C(=O)N(c3ccc(F)cc3)C(=O)N2Cc2ccc(OC)c(OC)c2)cc1 (stereo unspecified)	0%	-2%	43%	-12%	/	/
O=C(CC1CCCCC1)Nc1ccccc1-c1ccccc1	2%	1%	34%	-4%	21	-10%
Cc1ccc([C@H]2C[C@@H](O)[C@H](n3cc(COC(=O)c4ccccc4)nn3)CN2C(=O)c2cccs2)cc1	/	/	/	/	-4	-5%
SMILES	BAZ2B inh	KAT2A inh	HP1b chromo inh	JMJD2A Tudor	PI5P4K alpha inh	PLK1 PBD block
O=C(O)c1cc(-c2ccco2)nc2ccc(Br)cc12	11%	?	56µM*!	13µM*!	-87*!	4.2µM*!
Oc1ccc(C(c2nnnn2C2CCCC2)N2CCc3ccccc3C2)cc1 (stereo unspecified)	56µM*	-3%	-10%	7%[11.4 µM]	-2	24µM*
O=C(N/N=C/c1cc(Br)c(O)c(Br)c1O)c1cccnc1	35µM*	-15%	26%	50µM*	-59*	-19%
COc1ccc(CCNC(=O)CCN2C(=O)[C@@H]3Cc4ccccc4CN3C2=O)cc1	-3%	-3%	34%	-11%	3	-14%
CCOC(=O)C1CCCN(C(=O)c2sc(-c3ccccc3)nc2C)CC1 (stereo unspecified)	/	/	/	/	2	8%
O=C(Nc1ccc(Cl)c(S(=O)(=O)N2CCOCC2)c1)[C@@H]1CCCN1C(=O)c1cccs1	-17%	-11%	9%	-15%	0	-4%
CCCn1c(SCc2ccc(Cl)cc2)nc2c1c(=O)[nH]c(=O)n2C	-9%	-2%	9%	-3%	-10	21µM*
CC(=C\c1ccco1)/C=C1/SC(=S)N(CC(=O)O)C1=O	50µM*	-10%	-1%	-28%	-4	-11%
O=C(Cn1cc(CN(Cc2ccccc2)Cc2ccccc2)nn1)Nc1cc(C(F)(F)F)ccc1Cl	/	/	/	-23%	/	/
COc1ccc(CCNc2ncnc3c2nnn3C)cc1	2%	-1%	44%	-3%	/	/
O=C(NC1CCSc2ccccc21)c1ccc(F)cc1 (stereo unspecified)	-16%	-3%	18%	-6%	-1	1%
O=C(CCCN1C(=O)/C(=C/c2ccccc2)SC1=S)Nc1ccc(C(=O)O)c(O)c1	?	-29%	-12%[57 µM]	?	-26	?
COC(=O)c1sc(=S)n(-c2cccc(Cl)c2)c1N	-4%	-21%	-31%	-36%	/	8.4µM*
CCOC(=O)c1oc2ccc(CNC(C)(C)C)c(Cl)c2c1C	50µM*	-8%	-33%	10µM*	/	-17%
CCC1=NN2C(=N)/C(=C\c3ccc(SCc4ccco4)o3)C(=O)N=C2S1	50µM*	-26%	-15%	?	-52*	?
NC(=S)N/N=C/c1ccccc1O	35µM*	-7%	39%	89µM*	-14	1%
O=C(N/N=C/C=C/c1cccc([N+](=O)[O-])c1)C(O)c1ccccc1 (stereo unspecified)	-2%	-8%	33%	-2%	-1	-5%
CCOc1ccc(NC(=O)Cn2c(=O)n(Cc3ccc4c(c3)OCO4)c(=O)c3ccc(C(=O)NC4CCCCC4)cc32)cc1	/	-3%	19%	-12%	/	/

Bioassay records from PubChem BioAssay.
